Growth inhibition data for 40 compounds are collected here from PubChem BioAssay (NCI).

This is part of a sample that, as a whole, favours compounds with a hit. Of some 79,000 tested, about 15% had one in any assay. The source made the active and inactive calls. Rule as the data show it: active = growth inhibition above about 70%; inactive = the rest.

The nature of one test: NCI Yeast Anticancer Drug Screen. Data for the mec2-1 strain (AID 157). As to conditions: S. cerevisiae mec2-1 strain, at 50.0 µM, stronger effect = higher value. In short, it runs like this: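 Mutant yeast (mec2-1) grown with compound; growth inhibition relative to vehicle control reported.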
In the case of `O=[n+]1c2c(n([O-])c3ccc4ccccc4c31)-c1cccc3cccc-2c13`, the growth inhibition is 15.2% (inactive).

Take `COc1ccc(C(=O)Cc2ccc(Cl)cc2)cc1OC`: the growth inhibition is 2.65% (inactive).

For `CCN(CC)CCC(=O)c1ccc(Oc2ccc(C)cc2)cc1`, the growth inhibition was 40.2% (inactive).

With `BrC(Br)=C1C(=C(Br)Br)C(Br)C1Br` (stereo not given), the growth inhibition is 77.4% (active).

In the case of `O=C(O)C(Cc1cc(I)c(O)c(I)c1)c1ccccc1` (stereo not given), the growth inhibition was 19.2% (inactive).

On to `CC1(C)OC2C(COC(c3ccccc3)(c3ccccc3)c3ccccc3)OC(n3ccc(=O)[nH]c3=O)C2O1` (stereo not given), for which the growth inhibition was 53.6% (inactive).

In the case of `Clc1ccc(C2=CCN3CC=C(c4ccc(Cl)cc4)C23)cc1`, the growth inhibition is 99.9% (active).

Take `Nc1ccc([N+](=O)[O-])cc1Nc1c2ccccc2nc2ccccc12`: the growth inhibition was 17.7% (inactive).

As to `COc1c2c3c(ccnc3c3ccccc13)C(=O)N2C`, the growth inhibition is 71.3% (active).

As to `O=C1/C(=C/c2ccc([N+](=O)[O-])cc2)CNC/C1=C\c1ccc([N+](=O)[O-])cc1`, the growth inhibition is 87.5% (active).

Take `Clc1ccc(-c2nnn3ccccc23)cc1`: the growth inhibition is 93.5% (active).

With `O=Cc1ccc([N+](=O)[O-])o1`, the growth inhibition is 99.4% (active).

As to `CN(C)Cc1cc(C(C)(C)C)cc(C2CCCCC2)c1O`, the growth inhibition is 38.5% (inactive).

Take `COc1ccc2c(c1)CN([C@@H](C)[C@H]1CC[C@H]3[C@@H]4CC[C@H]5C[C@@H](O)CC[C@]5(C)[C@H]4CC[C@]13C)CO2`: the growth inhibition is 99.3% (active).

For `FC(F)(F)c1ccc(NC(=S)SCc2ccc3c(c2)OCO3)cc1`, the growth inhibition is 95% (active).

As for `Nc1cc(F)c2c(c1F)C(=O)c1cc(F)ccc1-2`, the growth inhibition is 27.3% (inactive).

With `CC12CCCCC1CCC(Br)C2=O` (stereo not given), the growth inhibition was 41.5% (inactive).

With `CC(C)c1cc(O)c(C(C)(C)C)cc1Cl`, the growth inhibition is 77.2% (active).

Consider `CCCOC(=O)CCCC(=O)N(CC)CC`, for which the growth inhibition is -7.7% (inactive).

As to `CCOC(=O)c1cc(Cc2ccccc2)c(=O)n(C)c1-c1ccccc1`, the growth inhibition is 3.1% (inactive).

In the case of `COS(=O)c1cc(Cl)cc(Cl)c1OC(=O)CSSCC(=O)Oc1c(Cl)cc(Cl)cc1S(=O)OC` (stereo not given), the growth inhibition is 99.3% (active).

Consider `ICCCCSc1cc(-c2ccccc2)[o+]c2ccccc12`, for which the growth inhibition was 72.2% (active).

With `Nc1cc(Cl)c2c(c1)Cc1ccccc1-2`, the growth inhibition is 9.45% (inactive).

In the case of `Cc1ccc(S(=O)(=O)NCCSSCCNS(=O)(=O)c2ccc(C)cc2)cc1`, the growth inhibition is 96% (active).

Consider `OC(Cc1cccnc1)(c1ccccc1)c1ccc(Cl)cc1` (stereo not given), for which the growth inhibition was 98% (active).

For the compound `Cc1ccc(C2=CC(=O)/C(=C\C(=O)c3ccc(Cl)cc3)O2)cc1`, the growth inhibition was 55.5% (inactive).

For the compound `O=C(Nc1ncnc2c1ncn2C1CC(O)C(CO)O1)c1ccccc1` (stereo not given), the growth inhibition was -11.3% (inactive).

`O=C1CSC(=S)N1c1ccc(F)cc1F`: the growth inhibition is 22.6% (inactive).

With `CCCOC(=O)C(Br)C(Br)C(=O)OCCC` (stereo not given), the growth inhibition is 93% (active).

With `c1ccc2nc3[nH]c4ccccc4c3cc2c1`, the growth inhibition was 53.6% (inactive).

For `O=S(=O)(c1ccc(NC(=S)NCc2ccncc2)cc1)N1CCCCC1`, the growth inhibition is -13.6% (inactive).

For the compound `Nc1ccccc1Sc1ccccc1`, the growth inhibition is 77.3% (active).

Turning to `CCC(Cl)COP(=O)(OCC(Cl)CC)OC(c1ccc(Cl)c(Cl)c1)P(=O)(OCC(Cl)CC)OCC(Cl)CC` (stereo not given), the growth inhibition is 91.2% (active).

With `O=C(O)/C=C\c1cc2ccccc2c2ccccc12`, the growth inhibition was 98.8% (active).

For the compound `COC(=O)C1C2CC3c4[nH]c5cc(OC)c(Br)cc5c4CCN3CC2CC(OC(=O)c2cc(OC)c(OC)c(OC)c2)C1OC` (stereo not given), the growth inhibition was 87.5% (active).

As to `Cc1c2ccnc(-c3ccc(F)cc3)c2cc2c1[nH]c1ccccc12`, the growth inhibition was -14.4% (inactive).

`COc1cc2cc[n+]3c4ccc([N+](=O)[O-])cc4ccc3c2cc1OC`: the growth inhibition was 55.5% (inactive).

Take `CCCCCCCCC1N(C)CCCN1C`: the growth inhibition was 99.6% (active).

As to `CC1(C)OC2C(COC(c3ccccc3)(c3ccccc3)c3ccccc3)OC(n3cnc4c(=O)[nH]cnc43)C2O1` (stereo not given), the growth inhibition is 62% (inactive).

Turning to `COc1cccc2c1C(=O)c1c(O)c3c(c(O)c1C2=O)C[C@@](O)(C(=O)CO)C[C@@H]3OC1CC(N(C)C)C(O)C(C)O1` (stereo not given in full), the growth inhibition is 91.8% (active).

The next test in a line: NCI Yeast Anticancer Drug Screen. Data for the sgs1 mgt1 strain (AID 161).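 Also: 0% = growth of cultures given vehicle only.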 As to conditions: S. cerevisiae sgs1 mgt1 strain, at 5.0 µM (retest, dose inferred, filed as 0.5), stronger effect = higher value. In short, it runs like this:
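Compounds are added to genetically altered yeast, and growth is compared with cultures given vehicle alone to give percent inhibition.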
With `O=[n+]1c2c(n([O-])c3ccc4ccccc4c31)-c1cccc3cccc-2c13`, the growth inhibition was -4% (inactive).

`COc1ccc(C(=O)Cc2ccc(Cl)cc2)cc1OC`: the growth inhibition is -14% (inactive).

As for `CCN(CC)CCC(=O)c1ccc(Oc2ccc(C)cc2)cc1`, the growth inhibition is 24% (inactive).

As for `BrC(Br)=C1C(=C(Br)Br)C(Br)C1Br` (stereo not given), the growth inhibition was 72% (active).

With `O=C(O)C(Cc1cc(I)c(O)c(I)c1)c1ccccc1` (stereo not given), the growth inhibition is -25% (inactive).

With `CC1(C)OC2C(COC(c3ccccc3)(c3ccccc3)c3ccccc3)OC(n3ccc(=O)[nH]c3=O)C2O1` (stereo not given), the growth inhibition is 43% (inactive).

For the compound `Clc1ccc(C2=CCN3CC=C(c4ccc(Cl)cc4)C23)cc1`, the growth inhibition was 32% (inactive).

In the case of `Nc1ccc([N+](=O)[O-])cc1Nc1c2ccccc2nc2ccccc12`, the growth inhibition was 1% (inactive).

As to `COc1c2c3c(ccnc3c3ccccc13)C(=O)N2C`, the growth inhibition is 19% (inactive).

Take `O=C1/C(=C/c2ccc([N+](=O)[O-])cc2)CNC/C1=C\c1ccc([N+](=O)[O-])cc1`: the growth inhibition was 93% (active).

`Clc1ccc(-c2nnn3ccccc23)cc1`: the growth inhibition was -3% (inactive).

Take `O=Cc1ccc([N+](=O)[O-])o1`: the growth inhibition is 13% (inactive).

Consider `CN(C)Cc1cc(C(C)(C)C)cc(C2CCCCC2)c1O`, for which the growth inhibition was -1% (inactive).

On to `COc1ccc2c(c1)CN([C@@H](C)[C@H]1CC[C@H]3[C@@H]4CC[C@H]5C[C@@H](O)CC[C@]5(C)[C@H]4CC[C@]13C)CO2`, for which the growth inhibition is 97% (active).

With `FC(F)(F)c1ccc(NC(=S)SCc2ccc3c(c2)OCO3)cc1`, the growth inhibition is -3% (inactive).

On to `Nc1cc(F)c2c(c1F)C(=O)c1cc(F)ccc1-2`, for which the growth inhibition was 2% (inactive).

Consider `CC12CCCCC1CCC(Br)C2=O` (stereo not given), for which the growth inhibition is -51% (inactive).

With `CC(C)c1cc(O)c(C(C)(C)C)cc1Cl`, the growth inhibition was -1% (inactive).

In the case of `CCCOC(=O)CCCC(=O)N(CC)CC`, the growth inhibition is 0% (inactive).

In the case of `CCOC(=O)c1cc(Cc2ccccc2)c(=O)n(C)c1-c1ccccc1`, the growth inhibition was 0% (inactive).

`COS(=O)c1cc(Cl)cc(Cl)c1OC(=O)CSSCC(=O)Oc1c(Cl)cc(Cl)cc1S(=O)OC` (stereo not given): the growth inhibition is 95% (active).

In the case of `ICCCCSc1cc(-c2ccccc2)[o+]c2ccccc12`, the growth inhibition is 19% (inactive).

Take `Nc1cc(Cl)c2c(c1)Cc1ccccc1-2`: the growth inhibition was 7% (inactive).

For the compound `Cc1ccc(S(=O)(=O)NCCSSCCNS(=O)(=O)c2ccc(C)cc2)cc1`, the growth inhibition is -2% (inactive).

Consider `OC(Cc1cccnc1)(c1ccccc1)c1ccc(Cl)cc1` (stereo not given), for which the growth inhibition is 6% (inactive).

Take `Cc1ccc(C2=CC(=O)/C(=C\C(=O)c3ccc(Cl)cc3)O2)cc1`: the growth inhibition was 17% (inactive).

In the case of `O=C(Nc1ncnc2c1ncn2C1CC(O)C(CO)O1)c1ccccc1` (stereo not given), the growth inhibition was -1% (inactive).

On to `O=C1CSC(=S)N1c1ccc(F)cc1F`, for which the growth inhibition was 10% (inactive).

Regarding `CCCOC(=O)C(Br)C(Br)C(=O)OCCC` (stereo not given), the growth inhibition was 36% (inactive).

For the compound `c1ccc2nc3[nH]c4ccccc4c3cc2c1`, the growth inhibition was 14% (inactive).

In the case of `O=S(=O)(c1ccc(NC(=S)NCc2ccncc2)cc1)N1CCCCC1`, the growth inhibition was -14% (inactive).

With `Nc1ccccc1Sc1ccccc1`, the growth inhibition is 46% (inactive).

For `CCC(Cl)COP(=O)(OCC(Cl)CC)OC(c1ccc(Cl)c(Cl)c1)P(=O)(OCC(Cl)CC)OCC(Cl)CC` (stereo not given), the growth inhibition was -1% (inactive).

With `O=C(O)/C=C\c1cc2ccccc2c2ccccc12`, the growth inhibition is 18% (inactive).

As for `COC(=O)C1C2CC3c4[nH]c5cc(OC)c(Br)cc5c4CCN3CC2CC(OC(=O)c2cc(OC)c(OC)c(OC)c2)C1OC` (stereo not given), the growth inhibition is -5% (inactive).

In the case of `Cc1c2ccnc(-c3ccc(F)cc3)c2cc2c1[nH]c1ccccc12`, the growth inhibition is -26% (inactive).

Turning to `COc1cc2cc[n+]3c4ccc([N+](=O)[O-])cc4ccc3c2cc1OC`, the growth inhibition is 42% (inactive).

For the compound `CCCCCCCCC1N(C)CCCN1C`, the growth inhibition is -37% (inactive).

For `CC1(C)OC2C(COC(c3ccccc3)(c3ccccc3)c3ccccc3)OC(n3cnc4c(=O)[nH]cnc43)C2O1` (stereo not given), the growth inhibition was 24% (inactive).

`COc1cccc2c1C(=O)c1c(O)c3c(c(O)c1C2=O)C[C@@](O)(C(=O)CO)C[C@@H]3OC1CC(N(C)C)C(O)C(C)O1` (stereo not given in full): the growth inhibition is 97% (active).
